Columns and labels:
[1] = test system: Epidermal growth factor receptor (Homo sapiens), P00533 [T790M]; details: at 1 µM
[2] = test system: Epidermal growth factor receptor (Homo sapiens), P00533 [L858R,T790M]; details: at 0.1 µM
[3] = test system: Epidermal growth factor receptor (Homo sapiens), P00533 [L858R,T790M]; details: at 1 µM
[4] = target: Ephrin type-A receptor 2 (Homo sapiens) (UniProt P29317); details: at 0.1 µM
[5] = target: Ephrin type-A receptor 2 (Homo sapiens) (UniProt P29317); details: at 1 µM
[6] = target: T1, Ephrin type-A receptor 3 (Homo sapiens) (UniProt P29320); details: at 0.1 µM
T1 sequence (whole entry): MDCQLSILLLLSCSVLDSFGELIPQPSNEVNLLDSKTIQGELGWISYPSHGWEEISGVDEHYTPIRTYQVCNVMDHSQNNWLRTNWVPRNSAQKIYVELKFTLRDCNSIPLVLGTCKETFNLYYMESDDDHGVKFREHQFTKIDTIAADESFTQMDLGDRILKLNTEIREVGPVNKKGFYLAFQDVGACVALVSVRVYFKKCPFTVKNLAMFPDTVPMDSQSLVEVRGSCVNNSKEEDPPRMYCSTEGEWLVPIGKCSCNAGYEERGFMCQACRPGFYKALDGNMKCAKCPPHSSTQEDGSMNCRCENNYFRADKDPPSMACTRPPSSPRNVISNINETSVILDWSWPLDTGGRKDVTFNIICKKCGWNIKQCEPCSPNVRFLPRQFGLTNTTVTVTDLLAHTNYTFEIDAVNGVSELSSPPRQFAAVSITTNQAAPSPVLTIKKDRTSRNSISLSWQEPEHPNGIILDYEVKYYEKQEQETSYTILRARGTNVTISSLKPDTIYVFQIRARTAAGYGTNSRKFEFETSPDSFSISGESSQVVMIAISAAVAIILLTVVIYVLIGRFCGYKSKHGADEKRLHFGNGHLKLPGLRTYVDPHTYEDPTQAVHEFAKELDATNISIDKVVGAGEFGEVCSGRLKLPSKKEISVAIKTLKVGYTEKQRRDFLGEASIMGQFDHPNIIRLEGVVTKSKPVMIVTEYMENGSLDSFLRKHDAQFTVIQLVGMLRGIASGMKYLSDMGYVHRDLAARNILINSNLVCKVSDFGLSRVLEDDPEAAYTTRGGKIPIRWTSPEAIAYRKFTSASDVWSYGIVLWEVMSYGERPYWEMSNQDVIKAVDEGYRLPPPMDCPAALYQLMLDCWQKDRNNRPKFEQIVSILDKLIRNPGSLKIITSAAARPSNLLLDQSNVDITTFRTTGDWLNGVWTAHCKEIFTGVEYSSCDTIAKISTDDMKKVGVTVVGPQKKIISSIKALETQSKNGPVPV

[7] = target: T1, Ephrin type-A receptor 3 (Homo sapiens); details: at 1 µM
[8] = target: Ephrin type-A receptor 4 (Homo sapiens) (UniProt P54764); details: at 0.1 µM
[9] = target: Ephrin type-A receptor 4 (Homo sapiens) (UniProt P54764); details: at 1 µM
[10] = target: T2, Ephrin type-B receptor 2 (Homo sapiens) (UniProt P29323); details: at 0.1 µM;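 further: reported as mean inhibition of EPHB2, from the GSK PKIS dataset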
T2 sequence (whole entry): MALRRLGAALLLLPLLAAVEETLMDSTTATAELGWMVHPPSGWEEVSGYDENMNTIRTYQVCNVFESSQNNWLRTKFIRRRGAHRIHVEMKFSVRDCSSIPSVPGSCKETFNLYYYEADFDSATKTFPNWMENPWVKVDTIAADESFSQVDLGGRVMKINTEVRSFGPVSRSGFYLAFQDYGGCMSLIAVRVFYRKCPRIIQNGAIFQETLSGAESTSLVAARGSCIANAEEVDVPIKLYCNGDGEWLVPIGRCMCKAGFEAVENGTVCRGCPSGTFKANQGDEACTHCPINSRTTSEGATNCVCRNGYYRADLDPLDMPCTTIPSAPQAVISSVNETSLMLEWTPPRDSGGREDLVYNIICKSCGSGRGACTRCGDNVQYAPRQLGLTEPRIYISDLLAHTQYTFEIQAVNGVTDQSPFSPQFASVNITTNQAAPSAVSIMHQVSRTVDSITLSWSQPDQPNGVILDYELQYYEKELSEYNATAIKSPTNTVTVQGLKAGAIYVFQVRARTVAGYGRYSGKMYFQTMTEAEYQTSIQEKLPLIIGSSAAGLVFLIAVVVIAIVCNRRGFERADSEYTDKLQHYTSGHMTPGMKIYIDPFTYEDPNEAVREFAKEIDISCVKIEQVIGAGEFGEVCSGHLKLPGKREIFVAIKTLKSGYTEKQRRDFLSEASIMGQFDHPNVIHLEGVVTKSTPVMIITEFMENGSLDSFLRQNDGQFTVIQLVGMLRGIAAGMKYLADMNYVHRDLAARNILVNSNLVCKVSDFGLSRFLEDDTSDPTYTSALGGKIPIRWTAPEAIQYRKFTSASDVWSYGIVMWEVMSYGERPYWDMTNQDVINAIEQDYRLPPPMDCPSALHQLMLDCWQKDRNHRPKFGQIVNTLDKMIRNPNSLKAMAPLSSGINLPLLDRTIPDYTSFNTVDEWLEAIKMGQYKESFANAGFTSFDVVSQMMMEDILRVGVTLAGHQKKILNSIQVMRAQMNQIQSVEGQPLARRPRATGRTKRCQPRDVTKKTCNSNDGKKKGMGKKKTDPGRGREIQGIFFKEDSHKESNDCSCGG

Epidermal growth factor receptor (Homo sapiens), P00533 [T790M], sequence (P00533 whole entry T790M): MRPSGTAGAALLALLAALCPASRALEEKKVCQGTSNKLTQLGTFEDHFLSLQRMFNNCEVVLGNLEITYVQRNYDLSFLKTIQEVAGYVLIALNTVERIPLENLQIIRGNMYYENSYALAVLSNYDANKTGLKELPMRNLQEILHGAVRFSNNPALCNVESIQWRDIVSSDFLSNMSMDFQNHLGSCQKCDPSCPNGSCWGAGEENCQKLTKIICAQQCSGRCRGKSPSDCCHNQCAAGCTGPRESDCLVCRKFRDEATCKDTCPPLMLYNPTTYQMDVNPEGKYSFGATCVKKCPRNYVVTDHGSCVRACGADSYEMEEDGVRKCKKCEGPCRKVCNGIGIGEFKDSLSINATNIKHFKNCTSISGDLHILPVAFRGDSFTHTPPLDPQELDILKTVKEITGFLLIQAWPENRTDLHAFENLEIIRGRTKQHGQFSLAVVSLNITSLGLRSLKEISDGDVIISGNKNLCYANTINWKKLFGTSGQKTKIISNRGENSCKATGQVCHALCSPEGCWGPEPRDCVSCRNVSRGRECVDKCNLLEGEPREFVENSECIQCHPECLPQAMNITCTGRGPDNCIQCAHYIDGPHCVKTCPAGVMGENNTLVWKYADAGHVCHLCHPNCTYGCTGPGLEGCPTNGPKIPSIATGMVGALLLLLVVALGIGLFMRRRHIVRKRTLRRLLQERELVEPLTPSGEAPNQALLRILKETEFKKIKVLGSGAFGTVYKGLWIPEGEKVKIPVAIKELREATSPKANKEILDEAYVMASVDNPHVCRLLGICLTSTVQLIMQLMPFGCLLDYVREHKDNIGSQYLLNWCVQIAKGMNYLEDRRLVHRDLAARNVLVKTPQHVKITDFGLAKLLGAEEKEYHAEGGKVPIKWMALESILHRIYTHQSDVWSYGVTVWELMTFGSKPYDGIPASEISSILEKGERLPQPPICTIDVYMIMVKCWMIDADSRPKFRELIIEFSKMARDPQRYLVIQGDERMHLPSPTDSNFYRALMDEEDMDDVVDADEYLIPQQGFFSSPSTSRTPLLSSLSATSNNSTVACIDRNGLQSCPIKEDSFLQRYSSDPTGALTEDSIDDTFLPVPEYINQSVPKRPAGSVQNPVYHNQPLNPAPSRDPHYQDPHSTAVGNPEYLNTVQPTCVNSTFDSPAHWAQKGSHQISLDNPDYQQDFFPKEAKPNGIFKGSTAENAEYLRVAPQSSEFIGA
Ephrin type-A receptor 4 (Homo sapiens), sequence (P54764 whole entry): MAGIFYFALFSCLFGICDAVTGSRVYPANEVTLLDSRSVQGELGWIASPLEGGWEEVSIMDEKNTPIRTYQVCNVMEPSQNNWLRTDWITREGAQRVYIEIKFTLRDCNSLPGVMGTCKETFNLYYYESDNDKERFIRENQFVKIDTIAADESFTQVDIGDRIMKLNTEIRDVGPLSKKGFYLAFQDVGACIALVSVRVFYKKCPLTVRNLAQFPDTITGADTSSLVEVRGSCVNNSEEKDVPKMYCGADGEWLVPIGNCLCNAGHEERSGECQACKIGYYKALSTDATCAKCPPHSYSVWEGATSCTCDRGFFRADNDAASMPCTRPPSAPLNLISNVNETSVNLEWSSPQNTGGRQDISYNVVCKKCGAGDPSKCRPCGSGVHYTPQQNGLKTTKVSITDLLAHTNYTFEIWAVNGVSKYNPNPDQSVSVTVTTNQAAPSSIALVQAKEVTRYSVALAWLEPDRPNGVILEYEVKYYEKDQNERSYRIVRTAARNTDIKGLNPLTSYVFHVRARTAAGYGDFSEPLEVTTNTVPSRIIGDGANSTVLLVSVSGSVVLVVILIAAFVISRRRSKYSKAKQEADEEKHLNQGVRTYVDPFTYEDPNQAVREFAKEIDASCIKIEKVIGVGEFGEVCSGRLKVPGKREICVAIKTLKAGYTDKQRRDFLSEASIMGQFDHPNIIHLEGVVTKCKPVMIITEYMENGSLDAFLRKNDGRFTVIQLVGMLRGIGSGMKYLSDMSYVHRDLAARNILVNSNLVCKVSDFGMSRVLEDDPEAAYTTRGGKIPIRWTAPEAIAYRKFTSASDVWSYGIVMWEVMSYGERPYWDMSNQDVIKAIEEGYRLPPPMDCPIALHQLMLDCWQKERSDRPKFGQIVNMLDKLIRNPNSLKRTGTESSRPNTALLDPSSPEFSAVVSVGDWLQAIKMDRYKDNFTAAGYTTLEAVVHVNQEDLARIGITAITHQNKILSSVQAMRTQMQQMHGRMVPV
Epidermal growth factor receptor (Homo sapiens), P00533 [L858R,T790M], sequence (P00533 whole entry T790M/L858R, looked up): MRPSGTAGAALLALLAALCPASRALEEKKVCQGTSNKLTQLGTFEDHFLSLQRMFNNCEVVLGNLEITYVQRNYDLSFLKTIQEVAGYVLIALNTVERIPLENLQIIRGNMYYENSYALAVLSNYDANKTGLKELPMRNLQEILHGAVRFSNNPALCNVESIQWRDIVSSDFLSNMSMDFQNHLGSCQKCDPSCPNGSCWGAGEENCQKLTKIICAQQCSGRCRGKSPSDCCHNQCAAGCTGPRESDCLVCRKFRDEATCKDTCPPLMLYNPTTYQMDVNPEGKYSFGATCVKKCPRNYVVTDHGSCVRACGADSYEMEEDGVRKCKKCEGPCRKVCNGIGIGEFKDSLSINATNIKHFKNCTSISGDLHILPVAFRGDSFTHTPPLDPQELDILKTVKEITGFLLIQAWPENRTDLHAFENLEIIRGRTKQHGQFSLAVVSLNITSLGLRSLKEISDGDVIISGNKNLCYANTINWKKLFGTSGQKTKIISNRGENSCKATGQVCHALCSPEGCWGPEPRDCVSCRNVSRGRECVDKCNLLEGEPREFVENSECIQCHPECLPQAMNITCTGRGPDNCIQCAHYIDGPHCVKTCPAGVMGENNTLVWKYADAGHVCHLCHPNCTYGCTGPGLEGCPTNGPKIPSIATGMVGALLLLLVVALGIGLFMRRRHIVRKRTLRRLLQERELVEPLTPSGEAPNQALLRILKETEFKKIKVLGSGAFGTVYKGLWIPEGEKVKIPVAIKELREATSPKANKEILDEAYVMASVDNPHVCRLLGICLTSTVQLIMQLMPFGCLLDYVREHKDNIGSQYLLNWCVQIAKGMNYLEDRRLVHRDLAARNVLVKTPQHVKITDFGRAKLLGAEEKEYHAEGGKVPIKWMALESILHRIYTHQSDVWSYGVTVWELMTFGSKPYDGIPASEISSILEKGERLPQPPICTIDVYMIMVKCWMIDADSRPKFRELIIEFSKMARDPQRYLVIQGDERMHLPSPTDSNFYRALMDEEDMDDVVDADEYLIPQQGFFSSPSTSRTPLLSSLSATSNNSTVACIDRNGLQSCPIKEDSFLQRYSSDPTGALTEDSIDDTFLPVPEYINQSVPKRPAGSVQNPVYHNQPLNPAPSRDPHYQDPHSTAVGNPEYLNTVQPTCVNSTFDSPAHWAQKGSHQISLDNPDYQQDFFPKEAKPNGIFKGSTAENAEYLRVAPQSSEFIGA
Ephrin type-A receptor 2 (Homo sapiens), sequence (P29317 whole entry): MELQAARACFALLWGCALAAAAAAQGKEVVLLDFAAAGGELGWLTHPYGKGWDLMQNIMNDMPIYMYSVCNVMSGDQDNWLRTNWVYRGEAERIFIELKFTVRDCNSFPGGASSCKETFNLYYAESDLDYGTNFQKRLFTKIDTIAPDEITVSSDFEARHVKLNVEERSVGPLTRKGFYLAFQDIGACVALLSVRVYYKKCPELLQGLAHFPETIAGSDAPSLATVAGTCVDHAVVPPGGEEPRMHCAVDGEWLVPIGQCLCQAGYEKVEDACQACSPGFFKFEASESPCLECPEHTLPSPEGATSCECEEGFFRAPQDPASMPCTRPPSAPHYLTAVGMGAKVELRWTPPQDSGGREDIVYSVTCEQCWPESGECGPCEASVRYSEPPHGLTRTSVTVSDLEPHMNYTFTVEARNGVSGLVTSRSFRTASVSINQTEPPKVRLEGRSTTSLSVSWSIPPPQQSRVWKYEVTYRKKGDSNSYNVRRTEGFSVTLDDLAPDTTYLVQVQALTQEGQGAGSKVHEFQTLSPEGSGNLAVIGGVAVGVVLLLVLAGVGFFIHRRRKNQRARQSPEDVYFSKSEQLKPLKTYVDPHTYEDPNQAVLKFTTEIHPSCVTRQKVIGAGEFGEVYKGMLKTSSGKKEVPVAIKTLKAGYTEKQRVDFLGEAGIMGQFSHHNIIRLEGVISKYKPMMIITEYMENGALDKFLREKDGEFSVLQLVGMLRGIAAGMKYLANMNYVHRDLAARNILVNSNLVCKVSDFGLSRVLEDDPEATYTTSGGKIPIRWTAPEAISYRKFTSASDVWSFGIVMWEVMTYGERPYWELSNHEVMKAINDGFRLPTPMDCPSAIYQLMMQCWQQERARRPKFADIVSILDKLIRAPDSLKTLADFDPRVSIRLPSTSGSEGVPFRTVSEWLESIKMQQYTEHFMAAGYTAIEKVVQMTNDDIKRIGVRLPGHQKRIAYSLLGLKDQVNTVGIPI

SMILES	inhibition [1]	inhibition [2]	inhibition [3]	inhibition [4]	inhibition [5]	inhibition [6]	inhibition [7]	inhibition [8]	inhibition [9]	inhibition [10]
Cc1cc(O)cc(C)c1/C=C/c1cncc(C(=O)OC(C)(C)C)c1	2.69%	2.41%	0.87%	16.6%	60.8%	11.2%	22.4%	31.1%	80.6%	23%
COc1c(C(N)=O)cc(-c2ccc(Cl)cc2)cc1-c1ccc(S(N)(=O)=O)cc1	3.77%	-1.73%	0.63%	1.79%	1.53%	3.06%	4.11%	8.42%	10.1%	8.67%
CN1CCC(n2cnc(-c3ccc(F)cc3)c2-c2ccnc(NCCO)n2)CC1	4.06%	1.79%	5.98%	2.31%	-0.04%	5.3%	5.33%	7.76%	14.7%	8.26%
OCCCNc1nccc(-c2c(-c3ccc(F)cc3)nn3cc(C(F)(F)F)ccc23)n1	-0.33%	-1.34%	5.46%	1.26%	1.9%	2.86%	3.67%	8.53%	13.3%	8.48%
Cc1cc(O)cc(C)c1/C=C/c1cncc(C(N)=O)c1	1.53%	0.06%	1.88%	8.68%	47.2%	5.13%	19.5%	18.6%	69.2%	16.3%
CS(=O)(=O)Nc1ccc(-c2cc(-c3ccccc3)cc(C(N)=O)c2N)cc1	-0.33%	1.11%	1.75%	-3.41%	-2.62%	0.48%	-0.2%	1.75%	4.07%	6.68%
CCS(=O)(=O)c1ccc(OC)c(Nc2ncc(-c3cccc(F)c3)o2)c1	3.03%	5.67%	2.98%	2.15%	9.85%	8.12%	17%	11.3%	33.5%	18.5%
CN(C)CCNC(=O)Nc1ccc(N(C)c2ccnc(Nc3ccc(CS(C)(=O)=O)cc3)n2)cc1	1.68%	4.53%	6.61%	2.63%	1.36%	3.79%	4.33%	6.86%	6.65%	10.6%
COc1ccc(-c2nn3ncccc3c2-c2ccnc(Nc3ccc(F)c(F)c3)n2)cc1	6.23%	3.78%	8.64%	2.87%	-0.08%	3.49%	6.3%	8.99%	16.4%	7.75%
N#Cc1ccc2c(-c3ccnc(NC4CC4)n3)c(-c3ccc(F)cc3)nn2c1	2.72%	1.77%	2.17%	-2.09%	-0.16%	1.29%	4.31%	5.96%	15.6%	8.8%
CNC(=O)c1sc(-n2cnc3cc(OC)c(OC)cc32)cc1OCc1ccccc1C(F)(F)F	0.02%	0.49%	1.43%	2.6%	2.61%	3.26%	7.45%	7.55%	13.2%	5.44%
CS(=O)(=O)CCNCc1ccc(-c2ccc3ncnc(Nc4ccc(OCc5ccccc5)cc4)c3c2)o1	12.4%	0.12%	4.35%	1.77%	1.18%	5.21%	5.62%	9.98%	11.5%	6.07%
CCS(=O)(=O)c1ccc(OC)c(Nc2ncc(-c3cccc(C(C)=O)c3)o2)c1	4.71%	1.19%	7.18%	3.84%	2.23%	3.51%	6.85%	9.55%	16.9%	9.45%
CC1=C(C(=O)Nc2ccc3[nH]ncc3c2)C(c2ccc(F)cc2)N=C(c2ccc(C(F)(F)F)nc2)N1 (stereo not given)	0.81%	4.44%	-0.48%	-1.16%	-0.31%	3.49%	3.54%	5.75%	6.21%	8.47%
O=C(Nc1n[nH]c2nnc(-c3cccnc3)cc12)C1CC1	-0.7%	-0.13%	-0.34%	-3.08%	-2.73%	-1.3%	-0.05%	0.83%	2.33%	0.05%
NS(=O)(=O)c1ccc(N/N=C2\C(=O)Nc3cccc(CCc4ccncc4)c32)cc1	0.76%	-0.13%	1.83%	-2.9%	-1.98%	0.59%	0.71%	3.79%	5.47%	4.47%
CS(=O)(=O)Nc1ccc(-c2ccc3c(NC(=O)C4CC4)n[nH]c3c2)cc1	0.23%	0.3%	0.93%	2.88%	1.54%	5.15%	4.1%	5.41%	1.08%	9.15%
c1cnn2ncc(-c3ccnc(NCCCN4CCOCC4)n3)c2c1	1.66%	-1.49%	0.81%	-0.74%	-1.53%	2.9%	6.16%	10%	5.87%	6.81%
Cc1nnc(-c2cccc(-c3ccc(C(=O)NCC4CC4)cc3)c2)o1	4.56%	2.93%	3.63%	1.56%	0.66%	5.76%	6.16%	11.3%	10.8%	11.1%

From ChEMBL document CHEMBL1961873, “Compounds: GSK PKIS; Assays: Nanosyn kinase panel” (2012)
